Laboratory results as given in PubChem BioAssay (EPA / NIEHS).
Some compounds were tested as several samples or in several runs, with calls that do not always agree. Active and inactive are the calls of the source. How the source made its calls: active means hit-call score of the fitted dose curve at least 0.9, where 1 is the maximum; inactive means score below 0.9.

Experiments:
[1] = ATG_GLI_CIS: Attagene CIS-FACTORIAL HepG2 Assay for human Zinc Finger Protein GLI1 (AID 2282945); conditions: HepG2, Attagene cis-factorial reporter mRNA, GLI element; actives raise or lower the signal
In short: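 Bidirectional curve fits relative to DMSO, using reporter mRNA levels from RT-PCR plus capillary electrophoresis. Cells were HepG2 transiently carrying cis-regulated reporter constructs, harvested 24 h after dosing.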

[2] = target: Bile acid receptor (Homo sapiens) (UniProt Q96RI1); test: ATG_IR1_CIS: Attagene CIS-FACTORIAL HepG2 Assay for human Nuclear Receptor Subfamily 1 Group H Member 4 (NR1H4), IR1 submotif (AID 2282946); conditions: IR1 reporter transcription, actives raise or lower the signal
Chain of Bile acid receptor (Homo sapiens) (Q96RI1 whole entry, looked up): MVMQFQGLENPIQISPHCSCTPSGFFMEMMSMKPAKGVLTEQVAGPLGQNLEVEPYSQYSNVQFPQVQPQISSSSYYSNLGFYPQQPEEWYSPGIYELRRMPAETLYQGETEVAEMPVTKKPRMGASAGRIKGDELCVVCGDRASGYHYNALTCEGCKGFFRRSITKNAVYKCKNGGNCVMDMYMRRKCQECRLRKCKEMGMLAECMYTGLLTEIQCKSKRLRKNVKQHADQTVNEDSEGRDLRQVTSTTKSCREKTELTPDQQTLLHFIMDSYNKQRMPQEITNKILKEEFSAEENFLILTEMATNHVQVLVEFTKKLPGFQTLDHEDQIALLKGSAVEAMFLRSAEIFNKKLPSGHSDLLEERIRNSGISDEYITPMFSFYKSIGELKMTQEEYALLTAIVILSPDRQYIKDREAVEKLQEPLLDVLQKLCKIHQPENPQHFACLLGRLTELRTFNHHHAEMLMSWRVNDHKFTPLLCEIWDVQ
In short: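 HepG2 cells transiently transfected with multiplexed cis-element reporter units read endogenous transcription factor activity. After 24 h compound exposure, reporter mRNA was quantified by RT-PCR, fluorescent labelling, HpaI digestion and capillary electrophoresis; bidirectional fitting versus DMSO baseline.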

[3] = ATG_GRE_CIS: Attagene CIS-FACTORIAL HepG2 Assay for human Glucocorticoid Response Elements (GRE) (AID 2282947); conditions: HepG2 GRE cis-reporter, Attagene multiplex mRNA; actives raise or lower the signal
In short: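 Reporter transcripts read by RT-PCR with capillary electrophoresis fluorescence after a 24 h chemical exposure of HepG2 cells transiently transfected with multiple cis-element reporter units. Gain or loss fitted against DMSO.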

[4] = ATG_ISRE_CIS: Attagene CIS-FACTORIAL HepG2 Assay for human Interferon Regulatory Factor 1 (IRF1) binding to an Interferon-Stimulated Response Element (ISRE) (AID 2282948); conditions: HepG2 ISRE cis-reporter (Attagene), mRNA transcription readout; actives raise or lower the signal
In short: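 Read-out: fluorescent RT-PCR products resolved by capillary electrophoresis, reporting endogenous transcription factor activity via ISRE-driven reporter mRNA in transfected HepG2 cells dosed for 24 h; gain or loss fitted relative to DMSO.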

[5] = ATG_M_32_CIS: Attagene CIS-FACTORIAL HepG2 Assay for M32 Transcription Factor (Internal Marker) (AID 2282949); conditions: HepG2 Attagene cis-factorial M32 reporter, mRNA; actives raise or lower the signal;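 further: background control marker of the multiplexed CIS panel rather than a real target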
In short: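 HepG2 human liver cells transiently transfected with cis-promoter-driven multiple reporter transcription units, dosed 24 h. Reporter mRNA quantified by RT-PCR, FAM-labelled primer extension, HpaI digest and capillary electrophoresis; bidirectional fit versus DMSO baseline.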

[6] = target: Hypoxia-inducible factor 1-alpha (Homo sapiens) (UniProt Q16665); test: ATG_HIF1a_CIS: Attagene CIS-FACTORIAL HepG2 Assay for human Hypoxia Inducible Factor 1 (HIF1A) (AID 2282951); conditions: HepG2 Attagene cis-factorial HIF1a reporter transcription; actives raise or lower the signal
Chain of Hypoxia-inducible factor 1-alpha (Homo sapiens) (Q16665 whole entry, looked up): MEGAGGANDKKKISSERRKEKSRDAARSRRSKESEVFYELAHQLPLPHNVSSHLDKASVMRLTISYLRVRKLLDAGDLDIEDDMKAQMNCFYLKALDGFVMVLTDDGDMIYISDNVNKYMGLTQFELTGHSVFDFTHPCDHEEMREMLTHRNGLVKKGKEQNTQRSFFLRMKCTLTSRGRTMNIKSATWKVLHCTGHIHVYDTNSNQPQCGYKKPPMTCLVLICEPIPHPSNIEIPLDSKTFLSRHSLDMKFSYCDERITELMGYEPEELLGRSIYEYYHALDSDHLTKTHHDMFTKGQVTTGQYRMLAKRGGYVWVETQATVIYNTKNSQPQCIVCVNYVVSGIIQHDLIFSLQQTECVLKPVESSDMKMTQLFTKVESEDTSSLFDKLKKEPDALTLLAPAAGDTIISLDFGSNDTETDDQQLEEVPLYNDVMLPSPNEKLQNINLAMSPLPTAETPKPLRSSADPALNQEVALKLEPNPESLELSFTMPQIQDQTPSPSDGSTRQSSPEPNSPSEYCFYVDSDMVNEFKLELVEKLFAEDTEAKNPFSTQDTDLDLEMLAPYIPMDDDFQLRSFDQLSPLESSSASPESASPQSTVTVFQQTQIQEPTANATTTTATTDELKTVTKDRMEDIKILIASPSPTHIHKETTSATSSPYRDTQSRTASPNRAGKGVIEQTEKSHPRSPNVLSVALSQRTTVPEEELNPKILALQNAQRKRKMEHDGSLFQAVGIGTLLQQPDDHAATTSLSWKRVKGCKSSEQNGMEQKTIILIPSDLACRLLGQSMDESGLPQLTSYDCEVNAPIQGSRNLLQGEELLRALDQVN
In short: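 Measures endogenous transcription-factor activity through cis-regulated reporter mRNA in HepG2. Cells dosed 24 h; transcripts quantified by RT-PCR with 6-FAM-labelled products separated by capillary electrophoresis; DMSO serves as negative control.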

[7] = target: Hepatocyte nuclear factor 6 (Homo sapiens) (UniProt Q9UBC0); test: ATG_HNF6_CIS: Attagene CIS-FACTORIAL HepG2 Assay for human Hepatocyte Nuclear Factor 6 (HNF6) (AID 2282952); conditions: HepG2 Attagene cis-factorial HNF6 reporter transcription; actives raise or lower the signal
Chain of Hepatocyte nuclear factor 6 (Homo sapiens) (Q9UBC0 whole entry, looked up, the tested form may be a part): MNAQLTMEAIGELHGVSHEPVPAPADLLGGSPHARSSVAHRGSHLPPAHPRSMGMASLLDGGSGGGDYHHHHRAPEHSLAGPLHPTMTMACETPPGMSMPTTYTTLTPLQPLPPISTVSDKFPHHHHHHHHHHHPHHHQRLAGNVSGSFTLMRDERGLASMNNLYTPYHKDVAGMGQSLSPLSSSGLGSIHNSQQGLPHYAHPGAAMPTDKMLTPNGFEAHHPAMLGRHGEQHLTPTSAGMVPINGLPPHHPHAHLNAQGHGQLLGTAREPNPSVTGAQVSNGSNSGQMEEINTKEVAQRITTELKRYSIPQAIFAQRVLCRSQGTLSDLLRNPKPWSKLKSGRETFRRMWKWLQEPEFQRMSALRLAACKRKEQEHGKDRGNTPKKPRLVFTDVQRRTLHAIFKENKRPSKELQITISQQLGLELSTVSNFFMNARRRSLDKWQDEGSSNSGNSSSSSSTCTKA
In short: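 Twenty-four-hour chemical treatment of reporter-transfected HepG2 cells precedes RNA isolation, DNase-treated reverse transcription and PCR of reporter sequences. Labelled fragments are sized by capillary electrophoresis and fitted bidirectionally versus DMSO.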

[8] = target: Heat shock factor protein 1 (Homo sapiens) (UniProt Q00613); test: ATG_HSE_CIS: Attagene CIS-FACTORIAL HepG2 Assay for human Heat Shock Transcription Factor 1 (HSE) (AID 2282953); conditions: HepG2 HSE cis-reporter, Attagene RNA transcription; actives raise or lower the signal
Chain of Heat shock factor protein 1 (Homo sapiens) (Q00613 whole entry, looked up): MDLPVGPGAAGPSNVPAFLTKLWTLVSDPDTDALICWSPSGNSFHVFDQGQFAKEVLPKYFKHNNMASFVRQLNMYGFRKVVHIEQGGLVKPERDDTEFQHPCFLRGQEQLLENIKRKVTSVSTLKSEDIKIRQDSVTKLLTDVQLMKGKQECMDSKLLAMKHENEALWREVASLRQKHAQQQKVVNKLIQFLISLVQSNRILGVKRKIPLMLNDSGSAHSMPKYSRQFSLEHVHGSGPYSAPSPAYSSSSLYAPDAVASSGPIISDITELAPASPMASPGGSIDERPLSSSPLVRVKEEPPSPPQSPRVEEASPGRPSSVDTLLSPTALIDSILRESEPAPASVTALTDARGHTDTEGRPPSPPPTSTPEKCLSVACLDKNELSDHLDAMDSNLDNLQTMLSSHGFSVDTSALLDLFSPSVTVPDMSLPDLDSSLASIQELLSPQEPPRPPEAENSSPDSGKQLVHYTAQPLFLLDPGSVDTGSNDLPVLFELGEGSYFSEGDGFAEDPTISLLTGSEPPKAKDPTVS
In short: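 Using HepG2 with transfected cis-driven reporter constructs, compound effects on endogenous factor activity are scored as reporter mRNA change at 24 h. Detection: RT-PCR, HpaI digestion, capillary electrophoresis; bidirectional fitting to DMSO.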

[9] = ATG_MRE_CIS: Attagene CIS-FACTORIAL HepG2 Assay for human Metal Responsive Element (MRE) (AID 2282954); conditions: HepG2 MRE cis-reporter transcription, Attagene multiplex; actives raise or lower the signal
In short: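 Endogenous MRE-dependent transcription read as reporter mRNA in transiently transfected human HepG2 cells at 24 h. RNA reverse-transcribed, PCR-amplified, labelled and resolved by capillary electrophoresis; gain or loss relative to DMSO.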

[10] = ATG_PBREM_CIS: Attagene CIS-FACTORIAL HepG2 Assay for human Phenobarbital-responsive Enhancer Module (PBREM) (AID 2282955); conditions: HepG2 PBREM cis-reporter, Attagene multiplexed transcription; actives raise or lower the signal
In short: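 Fluorescence of labelled reporter cDNA fragments, resolved by capillary electrophoresis, gives mRNA induction in transfected HepG2 cells treated for 24 h; DMSO serves as negative control and baseline.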

[11] = ATG_PXRE_CIS: Attagene CIS-FACTORIAL HepG2 Assay for human Pregnane X Receptor Element (PXRE) (AID 2282957); conditions: HepG2 Attagene CIS-FACTORIAL PXRE reporter, mRNA; actives raise or lower the signal
In short: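 Bidirectional activity, baselined to DMSO, derived from reporter mRNA fluorescence (RT-PCR plus capillary electrophoresis) in HepG2 cells bearing cis-promoter reporter units, 24 h exposure.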

[12] = ATG_PPRE_CIS: Attagene CIS-FACTORIAL HepG2 Assay for human Peroxisome Proliferator-activated Response Element (PPRE) (AID 2282958); conditions: HepG2 PPRE cis-element reporter, Attagene transcription factor profiling; actives raise or lower the signal
In short: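 Cells are first transfected transiently with the multiplexed reporter library, then dosed for 24 h. Total RNA is reverse-transcribed, amplified, fluorescently end-labeled and HpaI-cut before capillary electrophoresis; activity is fitted bidirectionally against DMSO controls.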

[13] = ATG_RORE_CIS: Attagene CIS-FACTORIAL HepG2 Assay for human RAR-related Orphan Receptor Element (RORE) (AID 2282959); conditions: HepG2 Attagene cis-factorial RORE reporter, mRNA; actives raise or lower the signal
In short: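 Cells were HepG2 carrying transfected cis-regulated reporter constructs, dosed for 24 hours. Total RNA was reverse-transcribed and reporter cDNA amplified, fluorescently labeled and sized by capillary electrophoresis. Activity was fitted bidirectionally relative to DMSO.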

[14] = ATG_Sox_CIS: Attagene CIS-FACTORIAL HepG2 Assay for human SRY-box transcription factor (SOX) (AID 2282960); conditions: HepG2 Attagene cis-factorial SOX reporter, mRNA; actives raise or lower the signal
In short: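 Transient MRTU transfection of HepG2; 24 h compound incubation; TriZol RNA, oligo(dT) RT, PCR, 6-FAM primer extension, HpaI cut, CE. Bidirectional fit, DMSO = baseline.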

[15] = target: Transcription factor Sp1 (Homo sapiens) (UniProt P08047); test: ATG_Sp1_CIS: Attagene CIS-FACTORIAL HepG2 Assay for human Specificity Protein 1 (Sp1) (AID 2282961); conditions: HepG2 Sp1 cis-reporter transcription, actives raise or lower the signal
Chain of Transcription factor Sp1 (Homo sapiens) (P08047 whole entry, looked up): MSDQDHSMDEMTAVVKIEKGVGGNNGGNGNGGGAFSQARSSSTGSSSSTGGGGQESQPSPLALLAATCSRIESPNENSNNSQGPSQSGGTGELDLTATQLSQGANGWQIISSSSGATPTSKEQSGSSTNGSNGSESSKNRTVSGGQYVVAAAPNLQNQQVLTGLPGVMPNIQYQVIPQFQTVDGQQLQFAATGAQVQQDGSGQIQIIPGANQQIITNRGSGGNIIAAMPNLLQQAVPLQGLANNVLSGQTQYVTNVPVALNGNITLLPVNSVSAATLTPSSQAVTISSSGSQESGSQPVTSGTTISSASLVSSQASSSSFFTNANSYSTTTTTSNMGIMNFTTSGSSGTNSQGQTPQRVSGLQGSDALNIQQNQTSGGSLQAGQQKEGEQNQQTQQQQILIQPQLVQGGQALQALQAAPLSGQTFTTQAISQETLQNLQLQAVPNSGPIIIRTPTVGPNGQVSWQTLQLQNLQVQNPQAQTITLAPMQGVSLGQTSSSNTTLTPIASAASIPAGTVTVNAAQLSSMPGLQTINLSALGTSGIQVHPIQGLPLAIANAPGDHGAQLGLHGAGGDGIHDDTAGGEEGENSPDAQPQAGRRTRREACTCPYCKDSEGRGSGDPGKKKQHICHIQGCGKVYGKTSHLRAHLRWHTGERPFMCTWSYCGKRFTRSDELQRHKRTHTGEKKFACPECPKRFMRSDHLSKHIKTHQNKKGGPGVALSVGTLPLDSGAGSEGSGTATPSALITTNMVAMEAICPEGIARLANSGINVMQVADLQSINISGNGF
In short: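 Endogenous Sp1 activity was gauged in human liver HepG2 cells bearing transfected reporter units under a cis-regulating promoter. After 24 h dosing, reporter mRNA was quantified by RT-PCR with capillary electrophoresis, and activity fitted bidirectionally versus DMSO.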

[16] = ATG_SREBP_CIS: Attagene CIS-FACTORIAL HepG2 Assay for human Sterol Regulatory Element Binding (SREBP) (AID 2282962); conditions: HepG2 Attagene cis-factorial SREBP reporter, mRNA; actives raise or lower the signal
In short: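 Readout: fluorescent reporter-transcript peaks resolved by capillary electrophoresis after RT-PCR. Cells were human HepG2 carrying transfected cis-promoter reporter constructs, dosed for 24 h. Gain or loss of signal was fitted against DMSO controls.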

[17] = target: Signal transducer and activator of transcription 3 (Homo sapiens) (UniProt P40763); test: ATG_STAT3_CIS: Attagene CIS-FACTORIAL HepG2 Assay for human Signal Transducer and Activator of Transcription 3 (STAT3) (AID 2282963); conditions: HepG2, Attagene cis-factorial STAT3 reporter transcription; actives raise or lower the signal
Chain of Signal transducer and activator of transcription 3 (Homo sapiens) (P40763 whole entry, looked up): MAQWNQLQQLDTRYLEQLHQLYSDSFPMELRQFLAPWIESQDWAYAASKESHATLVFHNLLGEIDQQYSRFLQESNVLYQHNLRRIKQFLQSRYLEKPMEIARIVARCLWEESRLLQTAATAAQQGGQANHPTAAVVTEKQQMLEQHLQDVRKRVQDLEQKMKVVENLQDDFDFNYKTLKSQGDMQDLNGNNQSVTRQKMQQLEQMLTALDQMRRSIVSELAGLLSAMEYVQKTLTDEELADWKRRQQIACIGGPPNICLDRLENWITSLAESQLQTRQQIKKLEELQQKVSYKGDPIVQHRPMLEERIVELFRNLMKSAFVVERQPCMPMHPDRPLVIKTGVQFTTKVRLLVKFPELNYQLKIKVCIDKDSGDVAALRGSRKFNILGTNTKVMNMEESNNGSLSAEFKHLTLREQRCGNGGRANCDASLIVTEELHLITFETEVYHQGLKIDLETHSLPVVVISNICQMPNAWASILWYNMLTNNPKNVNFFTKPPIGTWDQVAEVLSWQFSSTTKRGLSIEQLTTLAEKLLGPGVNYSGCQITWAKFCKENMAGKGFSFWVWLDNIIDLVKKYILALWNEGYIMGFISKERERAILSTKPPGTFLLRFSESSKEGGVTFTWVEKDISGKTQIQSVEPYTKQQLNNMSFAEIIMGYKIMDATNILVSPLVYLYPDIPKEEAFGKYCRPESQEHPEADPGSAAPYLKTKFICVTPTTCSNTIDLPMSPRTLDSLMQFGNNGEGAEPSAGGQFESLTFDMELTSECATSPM
In short: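 Readout is reporter transcript quantified by RT-PCR and capillary electrophoresis, with 6-FAM primer extension and HpaI digestion. Total RNA is taken 24 h after dosing transiently transfected HepG2 carrying cis-regulated reporter units. Bidirectional fit against DMSO.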

[18] = ATG_TA_CIS: Attagene CIS-FACTORIAL HepG2 Assay for human TA Basal Promoter (AID 2282964); conditions: HepG2 Attagene CIS-factorial TA basal promoter reporter; actives raise or lower the signal
In short: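 Transient MRTU transfection of HepG2 preceded 24 h compound exposure. Reporter mRNA levels were then read by RT-PCR with capillary electrophoresis, and this background-control endpoint was fitted bidirectionally to DMSO.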

[19] = ATG_M_06_CIS: Attagene CIS-FACTORIAL HepG2 Assay for M06 Transcription Factor (Internal Marker) (AID 2282950); conditions: HepG2 Attagene CIS-FACTORIAL M06 internal marker reporter; actives raise or lower the signal
In short: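 One of many multiplexed endpoints: HepG2 reporter mRNA after 24 h dosing, detected by RT-PCR and capillary electrophoresis fluorescence; gain or loss of signal analysed against DMSO.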

[20] = target: Paired box protein Pax-6 (Homo sapiens) (UniProt P26367); test: ATG_Pax6_CIS: Attagene CIS-FACTORIAL HepG2 Assay for human Paired Box 6 (PAX6) (AID 2282956); conditions: HepG2 CIS-FACTORIAL PAX6 reporter transcription, RNA readout; actives raise or lower the signal
Chain of Paired box protein Pax-6 (Homo sapiens) (P26367 whole entry, looked up): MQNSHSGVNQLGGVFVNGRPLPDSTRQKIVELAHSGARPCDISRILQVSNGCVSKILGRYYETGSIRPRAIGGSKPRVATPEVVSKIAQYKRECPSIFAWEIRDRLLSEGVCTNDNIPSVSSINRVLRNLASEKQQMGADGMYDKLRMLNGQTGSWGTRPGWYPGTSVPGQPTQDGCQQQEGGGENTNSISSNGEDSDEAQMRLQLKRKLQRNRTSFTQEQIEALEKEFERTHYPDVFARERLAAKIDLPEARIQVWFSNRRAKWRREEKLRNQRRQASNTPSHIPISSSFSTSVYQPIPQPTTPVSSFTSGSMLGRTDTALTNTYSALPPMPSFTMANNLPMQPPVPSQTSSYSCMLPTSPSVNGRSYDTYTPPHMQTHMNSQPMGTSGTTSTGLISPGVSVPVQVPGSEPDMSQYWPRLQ
In short: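 Readout: reporter transcript fluorescence after RT-PCR and capillary electrophoresis. Cells: HepG2, transiently transfected with cis-regulated MRTUs. Exposure 24 h. Gain or loss of signal fitted bidirectionally relative to DMSO.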

Measured: AC50

CCCCCCCCCCCCc1ccccc1S(=O)(=O)O
active: [11] 4.41 µM
not listed: [19] | [20]
inactive: all other assays above

O=[N+]([O-])c1ccc(O)cc1
active: [6] 151 µM
inactive: [1] | [4] | [5] | [19] | [6] | [7] | [8] | [9] | [10] | [20] | [11] | [12] | [14] | [15] | [16] | [17] | [18]

CCCCC(CC)COC(=O)CCCCC(=O)OCC(CC)CCCC (centres undefined)
not listed: [19] | [20]
inactive: all other assays above

C#C[C@]1(O)CC[C@H]2[C@@H]3CCC4=CC(=O)CC[C@@H]4[C@H]3CC[C@@]21C
active: [11] 26.9 µM [middle of 4 runs]
not listed: [2] | [6] | [7]
inactive: all other assays above

Oc1cccc(O)c1
not listed: [10] | [19]
inactive: all other assays above

C=C(C)C(=O)OCCC(F)(F)C(F)(F)C(F)(F)C(F)(F)C(F)(F)C(F)(F)F
not listed: [12] | [19] | [20]
inactive: all other assays above

CC(C)(C)CC(C)(C)c1ccc(O)c(-n2nc3ccccc3n2)c1
active: [11] 1.15 µM
not listed: [19] | [20]
inactive: all other assays above
